Measurements as given in PubChem BioAssay AID1053175 (ICCB-Longwood Screening Facility, Harvard Medical School, 2014).
About 700 (0.21%) of roughly 330,000 compounds were called active.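 How the source made its calls: active means OD600 absorbance below the run mean of sample wells minus 3.6 SD, in any replicate (cut at about 0.56 in these data); inactive means the rest.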 Many of the other results were omitted from the sample, so actives are more common in it than they were.

Assay: E. coli growth inhibition, primary screen, OD600 (AID 1053175)
Details: Escherichia coli growth, OD600, 23 h; hits give low values
For O=[N+]([O-])c1cnc2ccc3ccccc3c2c1, the OD600 absorbance was 0.447 (active). With COC(=O)C1=C(c2ccc(F)cc2OCc2ccccc2)CC2CCC1N2C(=O)NCc1ccco1 (stereo not given) the OD600 absorbance was 0.626 (inactive). In the case of Nc1nonc1C(=O)NN=Cc1ccc([N+](=O)[O-])o1, the OD600 absorbance is reported as 0.449 (active). For C=C1C(=O)OC2CC(C)C3C=CC(=O)[C@@]3(C)C(O)C12 (stereo not given in full), the OD600 absorbance was 0.625 (inactive). In the case of CCN(CC)c1ccc([N+](=O)[O-])c2cccnc12, the OD600 absorbance is reported as 0.662 (inactive). In the case of Cc1ccc(-n2c(-c3ccc([N+](=O)[O-])cc3)nc3ccccc3c2=O)cc1, the OD600 absorbance is reported as 0.718 (inactive). With COC(=O)C1=C(c2ccc(OC(F)(F)F)cc2)CC2CCC1N2C(=O)NC1CC1 (stereo not given) the OD600 absorbance was 0.688 (inactive). In the case of COC(=O)C1=C(c2ccc(S(C)(=O)=O)cc2)CC2CCC1N2C(=O)NCc1ccc(F)cc1 (stereo not given), the OD600 absorbance is reported as 0.701 (inactive). For COCCNC(=O)N1C2CCC1C(C(=O)OC)=C(c1ccc(OC(F)(F)F)cc1)C2 (stereo not given), the OD600 absorbance was 0.679 (inactive). In the case of COc1ccc(-n2c(C=C3C(=O)Nc4ccccc43)nc3ccccc3c2=O)cc1, the OD600 absorbance is reported as 0.706 (inactive). For COc1ccc(N2C(=O)/C(=C/c3ccco3)C(=O)NC2=S)cc1, the OD600 absorbance was 0.67 (inactive). For COC(=O)C1=C(c2cccc(OC)c2OC)CC2CCC1N2C(=O)N1CCOCC1 (stereo not given), the OD600 absorbance was 0.685 (inactive). With CC12CCC3C(CCC4CC(=NO)CCC43C)C1CCC2O (stereo not given) the OD600 absorbance was 0.701 (inactive). In the case of O=C1NC(=O)N(c2ccccc2)C(=O)/C1=C/c1ccc([N+](=O)[O-])s1, the OD600 absorbance is reported as 0.531 (inactive). In the case of CCCCCCCCCCCCn1ccc(=N)cc1, the OD600 absorbance is reported as 0.07 (active). With C[C@]12CCC3c4ccc(O)c(O)c4CCC3C1CCC2O (stereo not given in full) the OD600 absorbance was 0.667 (inactive). For CNC(=O)Nc1ccc(C(=O)NN=CC23CC[C@@H](O)CC2(O)CC[C@@H]2[C@@H]3CCC3(C)C(C4=CC(=O)OC4)CCC23O)cc1 (stereo not given in full), the OD600 absorbance was 0.72 (inactive). For COc1cccc(N2C(=O)NC(=O)/C(=C\c3ccc([N+](=O)[O-])s3)C2=O)c1, the OD600 absorbance was 0.482 (active). With Oc1ccc(C=NNP(=S)(c2ccccc2)c2ccccc2)cc1O the OD600 absorbance was 0.685 (inactive). In the case of CN1CCN(N=Cc2c[nH]c3ccccc23)CC1, the OD600 absorbance is reported as 0.702 (inactive).
